Screening data (PubChem BioAssay)
Sfp PPTase inh – inhibitors of Bacillus subtilis Sfp phosphopantetheinyl transferase; Q9F4F7; Biochemical Sfp PPTase activity, qHTS; Potency, µM, without a hit: largest response in the series, negative = inhibition, most hits filed as inhibitors; 310,000 tested, 3.5% active;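 also: the enzyme is Sfp with the accession as filed and its product quenches rhodamine fluorescence; 0% = enzyme reaction without inhibitor and -100% = no enzyme wells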
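Buffer: 50 mM Hepes-Na pH 7.6, 10 mM MgCl2, 0.01% Nonidet P-40, 0.01% BSA. Enzyme 15 nM, pre-exposed to compound 15 min; substrates then added and fluorescence change tracked over 30 min.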
JMJD2A Tudor – JMJD2A Tudor domain (human) inhibition; O75164; AlphaScreen JMJD2A-Tudor / H3K4me3 peptide binding; Potency, µM (top dose mostly 114 µM), for the others: top-dose activity change, negative = inhibition, actives largely listed as inhibitors; 390,000 tested, 4.4% active; also: % is scaled to controls: 0 for no effect and ±100 for the full control effect; nearly all actives have a fitted effect of over 50% in size
G9a block – G9a (human) methyltransferase inhibition; G9a H3K9 monomethylation, AlphaScreen, 2 h; Q96KQ7; Potency, µM (titrated, usually from 102 µM), for the others: at the top dose activity, negative = inhibition, hits mostly inhibitors; AID 504332; 350,000 tested, 8.8% active; also: % is scaled to controls: 0 for no effect and ±100 for the full control effect; nearly all actives have a fitted effect of over 75% in size
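AlphaScreen detection with an anti-monomethyl H3K9 antibody quantified product after a 2 h room-temperature reaction containing 500 nM biotinylated H3K9 peptide, 20 µM SAM and 20 nM enzyme, which had been preincubated 15 min with compound.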
HP1b chromo inh – inhibitors of HP1-beta chromodomain binding to methylated histone tails; AID 540317; P83916; 390,000 tested, 0.56% active; Potency, µM (top dose mostly 114 µM), for the others: at the top dose activity change, negative = inhibition, usual class: inhibitors; AlphaScreen HP1-beta / biotin-H3K9me3 peptide binding; also: nearly all actives have a fitted effect of over 70% in size
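HP1-beta protein (50 nM final) preincubated 30 min at room temperature with biotinylated H3(1-18)K9me3 peptide (50 nM) in PBS pH 7.4, 0.01% Tween-20, then compound added for 30 min. AlphaScreen streptavidin donor/nickel chelate acceptor beads (10 ug/mL final), 30 min dark, luminescence read.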
BAZ2B block – inhibitors of human BAZ2B bromodomain | Q9UIF8 | AlphaScreen BAZ2B-H3K14Ac peptide displacement | Potency, µM (top dose mostly 114 µM), for the others: at the highest dose activity change, negative = inhibition, usual class: inhibitors | 360,000 tested, 4.4% active | AID 504333; also: % is scaled to controls: 0 for no effect and ±100 for the full control effect; nearly all actives have a fitted effect of over 60% in size
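BAZ2B (50 nM) with biotin-H3(5-23)K14Ac peptide (50 nM) in PBS pH 7.4, 0.01% Tween-20, preformed 30 min, then compound 30 min at room temperature; top concentration 110uM. AlphaScreen streptavidin donor/nickel chelate acceptor beads (10 ug/mL final), 20 min dark, signal read.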
L3MBTL1 block – L3MBTL1 (human) inhibition. Q9Y468. AlphaScreen L3MBTL1–H3K9me1 peptide binding. Potency, µM (doses to about 57.1 µM), for inactives: top-dose activity, negative = inhibition, usual class: inhibitors. 230,000 tested, 0.66% active. AID 485360; also: % is scaled to controls: 0 for no effect and ±100 for the full control effect; nearly all actives have a fitted effect of over 60% in size
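AlphaScreen assay: L3MBTL1 (50 nM final) was preincubated 30 min at room temperature with biotinylated H3(1-15)K9me1 peptide (75 nM final), then 30 min with library compounds; streptavidin donor and nickel chelate acceptor beads (10 ug/mL final) added, 30 min dark.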
Active calls of the source: *; ? = inconclusive; . = no result given; [ ] = dose if it differs, or a comment. Most compounds without a hit are left out; they make up all but 12% or so of the library. Calls follow the shape of the dose curve; as a rule, active = well fitted curve in the direction sought with a large enough effect; inconclusive = small, poorly fitted or top-dose-only effect, or another doubt; inactive = no such curve, though single readings can be large; an effect the other way counts as inactive or inconclusive. Potency is read from the fitted curve at half-maximal effect.

SMILES	Sfp PPTase inh	JMJD2A Tudor	G9a block	HP1b chromo inh	BAZ2B block	L3MBTL1 block
N#CC1=C(N)OC2=C(CC/C2=C\c2ccccc2)C1c1ccccc1 (stereo not given)	20.7%	?	44.7µM*	?	89.1µM*	-0.9%
O=C(NC1CCCC1)C(c1ccncc1)N(CCCN1CCOCC1)C(=O)c1ccc(-c2ccccc2)[nH]1 (stereo not given)	-1.0%	-26.1%	?	4.6%	-21.4%	-0.7%
COc1ccc(OC)c(C2=NS(=O)(=O)N(C)C(C(=O)NCc3cccs3)=C2)c1	2.4%	22.4µM*	-2.1%	-6.6%	-29.8%	.
COc1cc2nc(N(CCCN(C)C)C(=O)c3ccc(C(=O)c4ccccc4)cc3)sc2cc1OC	.	?	50.1µM*	?	?	-12.4%
S=C(NC1CCCCC1)N1CCn2cccc2C1c1ccncc1 (stereo not given)	12.6%	-18.8%	?	-8.4%	50.1µM*	.
CC(C)N(Cc1ccccc1)C(=O)Cn1ncc2c([nH]c3ccccc32)c1=O	.	-15.8%	-4.3%[59 µM]	12.8%	-1.8%	.
CCC1Oc2ccc(C)cc2N(CC(=O)N2CCN(c3ccccc3OC)CC2)C1=O (stereo not given)	.	-25.1%	-1.5%[59 µM]	3.3%	2.3%	.
CCOc1cc(-c2ccc3c(c2)OCO3)cc(=O)c2c(C)oc(C)c12	31.6µM*	.	?	.	?	.
COc1ccc(C2Nc3ccccc3C(=O)N2CCCN(C)C)cc1COc1ccc(NC(C)=O)cc1 (stereo not given)	.	79.4µM*	.	.	.	.
CCCCCCN(C(=O)CCCCCN1C(=O)NC(c2ccccc2-c2ccccc2)C(C(=O)OCc2ccccc2)=C1C)C(C(=O)NCCCC)c1ccc(OCC(=O)OC)c(C(=O)OC)c1 (stereo not given)	3.8%	.	.	.	.	.
CSc1ncccc1C(=O)NNc1cc(Cl)ccc1Cl	-2.3%	-6.8%	44.7µM*	30.6%	-3.4%	.
Cc1ccc(-n2ncc3c(NCc4cccnc4)ncnc32)c(C)c1	-3.0%	-13.5%	-6.4%	5.8%	-34.3%	0.8%
Cc1ccc(NC(=O)c2ccc(-n3cccn3)c([N+](=O)[O-])c2)cc1	9.0%	-30.8%	9.8%	-7.8%	-10.4%	-0.1%
O=C(O)c1cc(O)c2c(c1)[O][Bi][O]2	?	.	1µM*	.	.	.
CC1(C)O[C@@H]2[C@H](O1)[C@@H](COS(=O)(=O)O)O[C@H]2n1c(=S)[nH]c2c(=O)[nH]c(N)nc21	.	20µM*	13.0%[2.33 µM]	-24.3%	-6.2%	-14.8%
N#CC1=C(N)SC(N)=C(C#N)C1c1ccoc1	-78.8%	.	2µM*	.	25.1µM*	5.01µM*
CN(Cc1ccon1)C(=O)CC1C(=O)NCCN1Cc1cccc(Oc2ccccc2)c1 (stereo not given)	2.5%	-27.0%	?	34.1%	?	-8.1%
COC(=O)[C@H]1[C@H]2CC3c4[nH]c5ccccc5c4CCN3C[C@@H]2CC[C@@H]1O (stereo not given in full)	-1.9%	.	.	.	.	.
Cc1ccc(S(=O)(=O)N2CCN(c3nc(-c4cncn4C)nc4ccccc34)CC2)cc1	.	?	.	-1.9%	.	.
C/C(N)=C(/C#N)C(=O)CSc1nc2cc(Cl)ccc2s1	-11.4%	-19.0%	14.1µM*	10.4%	-9.7%	-8.6%
CCOc1ccc(CN(CCc2ccc3c(c2)OCO3)Cc2cc(OC)cc(OC)c2)cc1	.	3.98µM*	1.41µM*	?	?	.
Cc1ccc(S(=O)(=O)N2CCN(c3ccnc(-c4cccs4)n3)CC2)cc1	.	-29.9%	.	19.7%	.	.
O[C@@H]1CO[C@H]2[C@@H]1OC[C@@H]2O	21.1%	.	?	.	.	.
CC(=O)Oc1c(/C=C(\C#N)C(N)=O)[nH]c2ccccc12	7.4%	-17.3%	11.2µM*	4.6%	-36.2%	-24.2%
COC(=O)N1C(C)=Cc2ccccc2C1CC(C)=O (stereo not given)	5.5%	.	.	.	.	.
SMILES	Sfp PPTase inh	JMJD2A Tudor	G9a block	HP1b chromo inh	BAZ2B block	L3MBTL1 block
CCOC(=O)c1c(NC(=O)/C=C/c2ccc(C(C)C)cc2)sc2c1CCC2	.	-7.8%	0.9%[59 µM]	27.6%	1.2%	.
COc1ccc2[nH]c3nc(SCC(=O)NNC(=O)c4ccc(OC)c(OC)c4)nnc3c2c1	-5.3%	-19.4%	?	42.3%	4.3%[57.1 µM]	0.2%
O=C1NN(c2ccc(F)cc2)C(=O)/C1=C\C=C\c1ccco1	-7.6%	?	?	-35.0%	-38.9%	?
CCOc1ccc(C2c3c(oc4ccccc4c3=O)C(=O)N2Cc2ccc3c(c2)OCO3)cc1 (stereo not given)	.	-15.1%	-16.8%[59 µM]	17.0%	-7.5%	.
OC(CN1CCN(c2ccccc2)CC1)Cn1c2ccccc2c2ccccc21 (stereo not given)	9.7%	?	31.6µM*	-30.8%	?	.
COc1ccc(Oc2ccccc2/C=N/O)cc1	-0.6%	-5.3%	6.4%[59 µM]	25.8%	-6.1%	-2.9%
O=C(O)Cc1sc(Nc2ccc(C(=O)O)cc2)nc1-c1ccccc1	.	-0.4%	1.7%[59 µM]	30.0%	-19.0%	.
CCOC(=O)N1CCN(C(=O)CN2C(=O)/C(=C\c3cccc(OC)c3)SC2=S)CC1	.	-21.3%	.	10.6%	.	.
O=C(Nc1ccc(N2CCCC2)c(Cl)c1)c1cccnc1	-0.1%	-31.2%	8.91µM*	1.5%	4.8%	?
Nc1nc(Nc2ccccc2)nc2c1ncn2[C@@H]1O[C@H](CO)[C@H](O)[C@H]1O	.	.	13.4%[12.7 µM]	.	.	.
O=[N+]([O-])c1cc(-c2ccc(/C=N\n3cnnc3)o2)cc([N+](=O)[O-])c1	?	?	44.7µM*	?	-37.6%	.
CCOC(=O)c1ccc(Nc2ncccc2[N+](=O)[O-])cc1	-2.8%	?	.	?	7.94µM*	-24.8%
Cc1c(NC(=O)CN2CCN(c3ccccc3)CC2)c(=O)n(-c2ccccc2)n1C	11.0%	-14.3%	-6.5%	32.2%	6.6%	-7.3%
Cc1c(Br)c(O)c(Br)c2sc(=O)oc12	2.82µM*	44.7µM*	3.55µM*	28.2µM*	?	35.5µM*
O=c1c2ccccc2c(-c2ccccc2)nn1Cc1c(Cl)cccc1Cl	-7.6%	13.5%	4.4%[12.7 µM]	54.9%	-1.4%	?
Cc1ccc(C2NNC(=O)C2NC(=O)c2ccccc2)cc1 (stereo not given)	-11.2%	?	2.24µM*	0.6%	-7.0%	.
CCCCCCC(O)C/C=C/CCCCCCCC(=O)O (stereo not given)	20.4%	.	.	.	.	.
CCn1cc(CN2CCc3c([nH]c4ccccc34)C2c2cccc(OC)c2)c(C)n1 (stereo not given)	0.3%	?	.	-20.6%	79.4µM*	-20.4%
COc1ccccc1CNCC(=O)Nc1ccc(N(C)C)cc1	-19.0%	3.98µM*	-10.0%[2.33 µM]	-17.2%	50.1µM*	.
Cc1c2c(=O)n(-c3nc4ccccc4s3)nc-2cc(O)n1Cc1ccccc1	-27.1%	-26.9%	.	17.5%	39.8µM*	.
